{"source": "the supplement of paper PMC11732987", "about": "“Enantioselective OTUD7B fragment discovery through chemoproteomics screening and high-throughput optimisation” (Communications Chemistry, 2025)", "experiment_in_all_cases": "log2 ratio of Biotin-Ahx-Ub-VS probe labelling (fragment/DMSO); higher = less target engagement (more negative = stronger competition), active = hit call of the paper (q ≤ 0.05, log2 ratio ≤ -1)", "details_in_all_cases": "compound concentration: 200 uM; treatment time: 3 h", "key": {"OTUD6B": {"target": "T1, OTUD6B (UniProt Q8N6M0)", "T1 sequence (whole entry)": "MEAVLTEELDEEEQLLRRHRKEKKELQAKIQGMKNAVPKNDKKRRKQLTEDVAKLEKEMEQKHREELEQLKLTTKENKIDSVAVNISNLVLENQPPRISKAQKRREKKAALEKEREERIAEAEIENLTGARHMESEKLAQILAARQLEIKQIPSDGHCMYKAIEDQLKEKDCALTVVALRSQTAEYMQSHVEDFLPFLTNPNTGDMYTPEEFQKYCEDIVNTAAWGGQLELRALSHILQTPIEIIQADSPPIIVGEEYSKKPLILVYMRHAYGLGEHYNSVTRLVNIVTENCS", "method_in_brief": "(§1)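 Using Biotin-Ahx-Ub-VS at 0.5 µM final for 1 h, DUBs were labelled in HEK293T lysate (495 µg per sample) that had first been treated in triplicate with fragment at 200 µM or vehicle for 3 h. NeutrAvidin enrichment, LysC and trypsin digestion and diaPASEF LC-MS/MS followed. Spectronaut label-free quantities were global-median-normalised. Values are average log2 fragment/vehicle ratios by unpaired t-test, using proteins with ≥2 unique peptides.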"}, "OTUD7B": {"target": "T2, OTUD7B (UniProt Q6GQQ9)", "T2 sequence (whole entry)": "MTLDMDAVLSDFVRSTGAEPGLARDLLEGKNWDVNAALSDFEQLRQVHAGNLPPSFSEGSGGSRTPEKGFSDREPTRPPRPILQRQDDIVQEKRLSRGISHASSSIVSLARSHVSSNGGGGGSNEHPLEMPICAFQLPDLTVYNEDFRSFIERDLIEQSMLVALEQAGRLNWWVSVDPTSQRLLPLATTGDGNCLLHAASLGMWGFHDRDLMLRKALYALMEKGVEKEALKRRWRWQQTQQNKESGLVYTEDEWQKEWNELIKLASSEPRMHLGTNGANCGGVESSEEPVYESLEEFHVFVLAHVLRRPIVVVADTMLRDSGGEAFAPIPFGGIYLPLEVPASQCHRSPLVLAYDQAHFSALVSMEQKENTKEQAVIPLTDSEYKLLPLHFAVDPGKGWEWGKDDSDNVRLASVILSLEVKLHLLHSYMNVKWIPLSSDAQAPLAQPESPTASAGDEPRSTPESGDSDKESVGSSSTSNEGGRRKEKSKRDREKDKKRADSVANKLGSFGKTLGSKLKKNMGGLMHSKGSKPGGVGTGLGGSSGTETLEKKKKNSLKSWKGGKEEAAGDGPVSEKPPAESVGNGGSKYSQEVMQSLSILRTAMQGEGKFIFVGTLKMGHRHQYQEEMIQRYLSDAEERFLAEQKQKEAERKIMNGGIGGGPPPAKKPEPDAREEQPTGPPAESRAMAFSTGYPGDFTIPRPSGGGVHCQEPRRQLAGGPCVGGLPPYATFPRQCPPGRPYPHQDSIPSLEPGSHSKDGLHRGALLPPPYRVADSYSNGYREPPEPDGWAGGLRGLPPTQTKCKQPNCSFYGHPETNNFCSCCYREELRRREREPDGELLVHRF", "method_in_brief": "as §1"}, "PRPF8": {"target": "PRPF8 (UniProt Q6P2Q9)", "method_in_brief": "as §1"}, "PSMD7": {"target": "T3, PSMD7 (UniProt P51665)", "T3 sequence (whole entry)": "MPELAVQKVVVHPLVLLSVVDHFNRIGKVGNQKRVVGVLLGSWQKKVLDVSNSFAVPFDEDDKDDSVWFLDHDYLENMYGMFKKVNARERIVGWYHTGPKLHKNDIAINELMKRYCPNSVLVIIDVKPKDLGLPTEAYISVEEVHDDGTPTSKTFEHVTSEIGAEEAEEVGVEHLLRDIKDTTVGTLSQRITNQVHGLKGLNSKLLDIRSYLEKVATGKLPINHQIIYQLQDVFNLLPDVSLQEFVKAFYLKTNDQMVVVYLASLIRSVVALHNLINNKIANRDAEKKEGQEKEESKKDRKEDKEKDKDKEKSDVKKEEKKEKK", "method_in_brief": "as §1"}, "UCHL1": {"target": "UCHL1 (UniProt P09936)", "sequence (P09936 whole entry, looked up)": "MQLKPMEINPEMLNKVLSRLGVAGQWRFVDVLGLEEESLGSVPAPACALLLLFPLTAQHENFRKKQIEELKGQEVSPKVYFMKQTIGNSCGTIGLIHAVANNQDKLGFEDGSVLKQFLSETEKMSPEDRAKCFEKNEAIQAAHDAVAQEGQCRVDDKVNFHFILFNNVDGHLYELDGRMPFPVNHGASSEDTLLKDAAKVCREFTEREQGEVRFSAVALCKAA", "method_in_brief": "as §1"}, "UCHL3": {"target": "T4, UCHL3 (UniProt P15374)", "T4 sequence (whole entry)": "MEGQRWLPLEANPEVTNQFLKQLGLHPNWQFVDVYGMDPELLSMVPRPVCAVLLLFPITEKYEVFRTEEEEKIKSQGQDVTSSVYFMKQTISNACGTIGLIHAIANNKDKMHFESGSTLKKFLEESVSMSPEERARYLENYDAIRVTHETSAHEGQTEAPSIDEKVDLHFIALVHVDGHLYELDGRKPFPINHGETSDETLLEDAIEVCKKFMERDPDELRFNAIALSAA", "method_in_brief": "as §1"}, "UCHL5": {"target": "T5, UCHL5 (UniProt Q9Y5K5)", "T5 sequence (whole entry)": "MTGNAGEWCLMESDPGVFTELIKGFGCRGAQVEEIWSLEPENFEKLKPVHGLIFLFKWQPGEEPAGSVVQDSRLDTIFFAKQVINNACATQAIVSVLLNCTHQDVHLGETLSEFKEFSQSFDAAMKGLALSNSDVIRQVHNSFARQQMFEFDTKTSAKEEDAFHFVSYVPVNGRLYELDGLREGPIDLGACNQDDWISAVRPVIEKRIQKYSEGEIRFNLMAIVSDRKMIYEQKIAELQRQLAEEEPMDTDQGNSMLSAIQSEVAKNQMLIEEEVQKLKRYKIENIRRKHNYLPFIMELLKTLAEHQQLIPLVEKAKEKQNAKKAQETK", "method_in_brief": "as §1"}, "USP10": {"target": "USP10 (UniProt Q14694)", "sequence (Q14694 whole entry)": "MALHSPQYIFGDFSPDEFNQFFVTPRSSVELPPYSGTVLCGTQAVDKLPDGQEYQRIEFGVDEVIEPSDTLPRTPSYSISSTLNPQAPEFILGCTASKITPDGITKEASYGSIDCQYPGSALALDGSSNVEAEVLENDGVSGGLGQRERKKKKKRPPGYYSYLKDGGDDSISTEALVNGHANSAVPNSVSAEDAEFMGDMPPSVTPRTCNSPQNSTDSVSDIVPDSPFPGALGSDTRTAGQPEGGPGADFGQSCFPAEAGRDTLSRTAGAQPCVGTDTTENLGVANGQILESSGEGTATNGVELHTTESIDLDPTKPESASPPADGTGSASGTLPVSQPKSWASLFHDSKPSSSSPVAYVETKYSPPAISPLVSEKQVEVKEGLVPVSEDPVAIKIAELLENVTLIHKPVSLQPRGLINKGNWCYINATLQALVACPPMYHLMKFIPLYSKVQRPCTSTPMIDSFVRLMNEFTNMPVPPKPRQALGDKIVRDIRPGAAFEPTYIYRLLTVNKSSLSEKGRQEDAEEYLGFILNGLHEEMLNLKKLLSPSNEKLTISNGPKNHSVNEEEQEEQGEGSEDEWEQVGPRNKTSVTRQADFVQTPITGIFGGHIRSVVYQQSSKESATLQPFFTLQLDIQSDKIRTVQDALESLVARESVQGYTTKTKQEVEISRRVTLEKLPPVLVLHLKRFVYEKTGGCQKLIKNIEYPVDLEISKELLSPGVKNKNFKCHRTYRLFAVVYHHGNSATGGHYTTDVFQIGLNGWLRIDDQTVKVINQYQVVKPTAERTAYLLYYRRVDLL", "method_in_brief": "as §1"}, "USP15": {"target": "T6, USP15 (UniProt Q9Y4E8)", "T6 sequence (whole entry)": "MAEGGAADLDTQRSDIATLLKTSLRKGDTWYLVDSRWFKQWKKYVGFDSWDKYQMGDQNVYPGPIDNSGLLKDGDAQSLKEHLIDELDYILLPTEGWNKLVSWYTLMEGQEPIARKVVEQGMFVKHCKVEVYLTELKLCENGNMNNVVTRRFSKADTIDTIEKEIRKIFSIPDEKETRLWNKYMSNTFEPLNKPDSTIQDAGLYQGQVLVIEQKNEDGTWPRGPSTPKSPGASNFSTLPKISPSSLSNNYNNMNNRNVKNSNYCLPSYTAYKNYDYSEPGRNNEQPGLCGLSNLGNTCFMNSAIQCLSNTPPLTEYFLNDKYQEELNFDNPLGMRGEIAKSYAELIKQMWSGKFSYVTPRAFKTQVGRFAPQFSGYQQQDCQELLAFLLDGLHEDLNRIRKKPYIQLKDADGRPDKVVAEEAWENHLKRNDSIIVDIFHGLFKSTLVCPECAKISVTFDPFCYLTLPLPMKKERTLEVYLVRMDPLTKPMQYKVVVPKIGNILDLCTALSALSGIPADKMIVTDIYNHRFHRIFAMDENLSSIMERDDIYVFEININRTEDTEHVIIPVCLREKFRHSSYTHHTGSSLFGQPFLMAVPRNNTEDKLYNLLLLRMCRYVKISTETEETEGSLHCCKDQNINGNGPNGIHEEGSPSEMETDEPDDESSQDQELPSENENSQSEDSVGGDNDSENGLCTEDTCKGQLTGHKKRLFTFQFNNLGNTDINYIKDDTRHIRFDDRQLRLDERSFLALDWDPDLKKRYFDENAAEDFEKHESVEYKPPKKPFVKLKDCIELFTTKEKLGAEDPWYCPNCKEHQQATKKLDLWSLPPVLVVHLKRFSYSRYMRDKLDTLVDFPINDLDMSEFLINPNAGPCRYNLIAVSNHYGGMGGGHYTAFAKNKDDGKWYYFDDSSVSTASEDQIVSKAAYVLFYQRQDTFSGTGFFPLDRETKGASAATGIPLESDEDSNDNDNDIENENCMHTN", "method_in_brief": "as §1"}, "USP16": {"target": "USP16 (UniProt Q9Y5T5)", "sequence (Q9Y5T5 whole entry, looked up)": "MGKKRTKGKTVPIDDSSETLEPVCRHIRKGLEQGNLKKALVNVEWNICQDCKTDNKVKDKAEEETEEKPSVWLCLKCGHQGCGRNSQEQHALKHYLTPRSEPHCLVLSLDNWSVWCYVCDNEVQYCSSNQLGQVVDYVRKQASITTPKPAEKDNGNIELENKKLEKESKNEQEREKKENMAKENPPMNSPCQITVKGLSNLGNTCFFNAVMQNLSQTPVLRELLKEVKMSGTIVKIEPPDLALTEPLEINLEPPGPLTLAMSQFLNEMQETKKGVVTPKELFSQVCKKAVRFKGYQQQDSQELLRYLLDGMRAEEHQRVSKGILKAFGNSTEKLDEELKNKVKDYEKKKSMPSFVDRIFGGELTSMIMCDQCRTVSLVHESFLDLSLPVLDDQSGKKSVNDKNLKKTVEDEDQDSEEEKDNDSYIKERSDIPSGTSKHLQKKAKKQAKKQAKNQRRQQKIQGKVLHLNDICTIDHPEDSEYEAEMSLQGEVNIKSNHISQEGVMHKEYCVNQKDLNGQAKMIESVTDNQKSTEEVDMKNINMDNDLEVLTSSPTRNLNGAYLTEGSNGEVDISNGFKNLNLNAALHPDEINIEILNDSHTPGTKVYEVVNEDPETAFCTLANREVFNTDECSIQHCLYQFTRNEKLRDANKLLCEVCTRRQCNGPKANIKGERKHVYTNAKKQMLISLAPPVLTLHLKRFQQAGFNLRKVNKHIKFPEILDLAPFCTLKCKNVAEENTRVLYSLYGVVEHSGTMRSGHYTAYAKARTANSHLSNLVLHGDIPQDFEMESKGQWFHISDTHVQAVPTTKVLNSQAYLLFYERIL", "method_in_brief": "as §1"}}, "note": "Values without a mark were called inactive.", "data": [{"molecule": "CN(C)S(=O)(=O)c1ccccc1CNC(=O)CCl", "values": [{"measurement": "log2 ratio of Biotin-Ahx-Ub-VS probe labelling", "setting": "OTUD6B", "result": -0.265}, {"measurement": "log2 ratio of Biotin-Ahx-Ub-VS probe labelling", "setting": "OTUD7B", "result": -0.0445}, {"measurement": "log2 ratio of Biotin-Ahx-Ub-VS probe labelling", "setting": "PRPF8", "result": -0.0375}, {"measurement": "log2 ratio of Biotin-Ahx-Ub-VS probe labelling", "setting": "PSMD7", "result": -0.18}, {"measurement": "log2 ratio of Biotin-Ahx-Ub-VS probe labelling", "setting": "UCHL1", "result": "-1.18 (active)"}, {"measurement": "log2 ratio of Biotin-Ahx-Ub-VS probe labelling", "setting": "UCHL3", "result": 0.0942}, {"measurement": "log2 ratio of Biotin-Ahx-Ub-VS probe labelling", "setting": "UCHL5", "result": -0.199}, {"measurement": "log2 ratio of Biotin-Ahx-Ub-VS probe labelling", "setting": "USP10", "result": -0.156}, {"measurement": "log2 ratio of Biotin-Ahx-Ub-VS probe labelling", "setting": "USP15", "result": -0.0655}, {"measurement": "log2 ratio of Biotin-Ahx-Ub-VS probe labelling", "setting": "USP16", "result": 0.14}]}]}
